Screening results from PubChem BioAssay.
Pf growth 48h – P. falciparum growth inhibition at 48 hours (one generation); P. falciparum luciferase growth in erythrocytes, 48 h; Potency, µM (top dose mostly 28.7 µM), for the others: at the highest dose activity change, negative = inhibition, most hits filed as inhibitors; hit rate 5.9% among 310,000; further: potency means the concentration at half of the fitted maximal effect; on the % scale 0 is the no-effect control and ±100 the full control effect
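Firefly luciferase activity from engineered P. falciparum reports growth; inhibitors lower the luminescent signal. Cultures contained 2% hematocrit erythrocytes at 0.1% final parasitemia.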
Pf growth 96h – inhibits malaria parasite growth, 96 h; P. falciparum luciferase reporter growth, 96 h; Potency, µM (top dose mostly 28.7 µM), inactives show top-dose activity change, negative = inhibition, hits mostly inhibitors; hit rate 6.9% among 320,000; AID 504834; further: potency means the concentration at half of the fitted maximal effect; on the % scale 0 is the no-effect control and ±100 the full control effect
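Luminescence readout: decreased luciferase signal marks inhibited growth of reporter-expressing P. falciparum in infected red cells (2% hematocrit, 0.05% parasitemia final), exposed to compound two generations (96 h, 37 C, 5% CO2).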
NS1 inh – inhibitors of influenza NS1 protein function; AID 2326; hit rate 0.4% among 270,000; Potency, µM (titrated, usually from 46.1 µM), for inactives: at the top dose activity, positive = more growth; calls by dose curve; further: potency means the concentration at half of the fitted maximal effect; actives are rising curves; nearly all actives have a fitted effect of over 50% in size
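A cell-based growth assay was used: compounds that relieve NS1-induced slow growth of budding yeast raise OD600. Assay medium was yeast nitrogen base with ammonium sulphate and -URA supplement, pH 6.0, with 2% galactose.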
Cycloheximide cs – counter-screen for Shiga toxin inhibitors: cycloheximide protein synthesis inhibition | hit rate 12% among 300,000 | cell reporter, cycloheximide protein synthesis inhibition counterscreen | AID 2314 | max response, %; in the data active means max response mostly above about 13%, no sharp cut-off; inactive means mostly below about 14%; further: read at 38.3 µM for the half of the compounds with a filed dose; 0% is about no effect
FBPA Giardia inh – Giardia lamblia aldolase inhibition. A8B2U2. purified Giardia FBPA. Potency, µM (titrated, usually from 59.6 µM), without a hit: at the top dose activity, negative = inhibition, most hits filed as inhibitors. hit rate 0.71% among 290,000. AID 2451; further: potency means the concentration at half of the fitted maximal effect; on the % scale 0 is the no-effect control and ±100 the full control effect; nearly all actives have a fitted effect of over 55% in size
Target sequence (A8B2U2 whole entry, looked up): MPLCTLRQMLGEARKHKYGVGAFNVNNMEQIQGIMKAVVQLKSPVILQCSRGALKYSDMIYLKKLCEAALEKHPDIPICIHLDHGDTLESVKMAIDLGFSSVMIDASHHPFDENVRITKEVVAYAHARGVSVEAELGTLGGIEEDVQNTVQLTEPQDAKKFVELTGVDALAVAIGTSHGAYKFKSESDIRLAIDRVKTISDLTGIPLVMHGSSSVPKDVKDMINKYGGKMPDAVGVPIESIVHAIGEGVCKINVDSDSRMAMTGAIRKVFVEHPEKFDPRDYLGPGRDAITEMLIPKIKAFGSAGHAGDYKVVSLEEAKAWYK
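40 nM FBPA preincubated 10 min at RT with compound (up to 57.5 uM final), then substrate plus GAPDH/TPI/NAD/arsenate coupling and diaphorase/resazurin added. Fluorescence read after 20 min at RT, 525/598 nm.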
Shiga toxin inh – inhibitors of Shiga toxin in Vero cells. Vero cells, Shiga toxin protein synthesis inhibition reporter. inhibition, % at 38.7 µM. hit rate 9.2% among 290,000. AID 2315; in the data active means inhibition mostly above about 28%, no sharp cut-off; inactive means mostly below about 43%; further: 0% is about no effect
An asterisk follows results filed as active; i = inactive; ? = inconclusive; . = no result shown; + = active, no number; [ ] = remark or other dose. An excerpt weighted towards active compounds, which were near 21% of everything screened. Unless noted, the call rests on the fitted dose curve; in most records, active means well fitted curve in the direction sought with a large enough effect; inconclusive means small, poorly fitted or top-dose-only effect, or another doubt; inactive means no such curve, though single readings can be large; an effect the other way counts as inactive or inconclusive.

SMILES	Pf growth 48h	Pf growth 96h	NS1 inh	Cycloheximide cs	FBPA Giardia inh	Shiga toxin inh
Cc1ccc(N2CCN(S(=O)(=O)c3ccc4oc(=O)ccc4c3)CC2)c(C)c1	-2%	-16%	-51%	-1	-1%	19
Cc1nnc(Oc2ccccc2F)c2ccccc12	58%	42%	-12%	33*	3%	106*
C=CCN(Cc1cc(OC)ccc1OC)C(=O)c1cc2ccc(OC)cc2[nH]1	?	?	-1%	5	2%	21
O=C(N/N=C/c1cc(O)ccc1[N+](=O)[O-])c1ccc2c(c1)OCCO2	62%	274%	5%	15*	4%	-15
COc1ccc(Cl)cc1C(=O)Nc1ccc(NC(=O)c2ccco2)cc1	?	2.1µM*	7%	12	9%	16
Oc1ccc2c(c1)[C@@]13CCCCC1[C@@H](C2)N(CC1CCC1)CC3 (stereo partly specified)	.	.	.	-7	-6%	-8
Cc1ccc(NC(=O)Nc2nc3ccccc3s2)cc1NC(=O)Nc1nc2ccccc2s1	2.1µM*	2.6µM*	7%	16	1%	76
CCOc1ccc(NC(=S)Nc2cccc3ccccc23)cc1	?	11%	?	72*	?	89*
CN(C)c1ccc(Nc2nc(N)c([N+](=O)[O-])c(N3CCOCC3)n2)cc1	?	10µM*	17%	5	-21%	35
Cc1cc(/C=N/NC(=O)c2cccc(F)c2)c(C)n1-c1ccccc1	219%	?	.	25	-9%	50
COc1ccc(C(CNC(=O)C(C)Oc2ccc(Br)cc2)N2CCCC2)cc1 (stereo unspecified)	12µM*	?	.	.	.	.
COc1ccc(CNC(=O)c2nnn(-c3cccc(C(F)(F)F)c3)c2N)cc1	-14%	?	.	-3	-11%	-7
Cc1cc(C(=O)Nc2ccon2)cs1	24%	?	0%[9.22 µM]	10	10%	18
Cc1c(C=O)c(C=O)c(C)n1Cc1ccccc1	.	5.2µM*	-176%	-4	0%	-10
O=C(Nc1ccc(Cl)cn1)c1cc2ccccc2o1	149%	.	-36%	66*	-13%	105*
N=c1c2c(n(Cc3ccccc3)c3c1CCC3)CCC2	0.41µM*	0.13µM*	-2%	-1	0%	-13
CCOc1ccc(C2c3c(oc4cc(C)c(C)cc4c3=O)C(=O)N2CCCN(C)C)cc1OC (stereo unspecified)	.	?	?	5	-20%	-10
COc1ccc(C(=O)Nc2ccc(OCC(=O)N3CCOCC3)cc2)c(OC)c1OC	-6%	?	?	21*	2%	16
COc1ccc(S(=O)(=O)NCc2csc(C)n2)cc1OC	17%	-23%	1%	-2	1%	-6
O=C(CSc1nnc(-c2cccc(S(=O)(=O)N3CCCCC3)c2)o1)NCCC1=CCCCC1	?	?	1%	1	0%	10
O=C(CNC(=O)c1ccco1)N/N=C/c1ccccc1[N+](=O)[O-]	8%	0.93µM*	.	11	1%	33
Cc1cccc(NS(=O)(=O)c2ccc(C)c(C(=O)NCCCN3CCOCC3)c2)c1	-8%	29%	.	.	.	.
COc1cccc(C(=O)Nc2ccc(N(C)C)cc2)c1OC	0%	.	-5%	39*	-25%	124*
CCC(C)[C@H](NC(=O)NCCCOC(C)C)C(=O)OC (stereo partly specified)	-25%	12µM*	3%	-1	6%	1
CC1CCc2[nH]c3ccc(C(=O)Nc4ccc(C(=O)N(C)C)cc4)cc3c2C1 (stereo unspecified)	6%	?	10%	7	.	-16
SMILES	Pf growth 48h	Pf growth 96h	NS1 inh	Cycloheximide cs	FBPA Giardia inh	Shiga toxin inh
COC(=O)c1cc(NC(=O)Nc2ccccc2)ccc1Cl	54%	?	-10%	41*	0%	92*
COc1ccc(CNc2ncnc3cc(OC)c(OC)cc23)cc1	4.1µM*	2.1µM*	1%	-5	-2%	-12
COc1cccc(-c2cc(C(F)(F)F)n3nc(C(=O)N4CCCCC4c4cccnc4)cc3n2)c1 (stereo unspecified)	3.7µM*	?	.	19*	-1%	51*
COS(C)(=O)=O	.	.	.	.	-1%	.
Cc1ccc(-c2cc(=O)c3cc(F)ccc3[nH]2)cc1	?	10µM*	11%	16*	7%	18
Cc1cc(C(=O)Nc2ccccc2)oc(=O)c1	111%	172%	-3%	48*	8%	45*
O=C(CCCN1CC=C(n2c(=O)[nH]c3ccccc32)CC1)c1ccc(F)cc1	8.3µM*	3.3µM*	2%	-3	-4%	-9
CCOC(=O)c1c(C)n(C)c2ccc(O)c(S(=O)(=O)c3ccccc3)c12	18%	.	-4%	-4	3%	-3
COc1cccc(NC(=O)COC(=O)c2nc3nccc(C)n3n2)c1	34%	?	5%	13*	-4%	22
O=C(NC(Cc1ccccc1)c1ccc2c(c1)OCCCO2)c1ccccc1 (stereo unspecified)	.	-19%	0%	13	-5%	40
CCC(C)NC(=O)c1csc2c1CCCCC2 (stereo unspecified)	8%	.	-72%	-1	-2%	-7
c1ccc2c(CC3NCCN3)cccc2c1	.	.	-9%	.	.	.
O=C(NCc1ccc2c(c1)OCO2)Nc1cccc(Cl)c1	22%	2%	-19%	41*	-1%	57*
O=C(CCC(=O)N(CC(=O)NC1CCCCC1)CC1CCCO1)Nc1nccs1 (stereo unspecified)	-4%	2%	1%	-2	3%	-5
Cc1cc(OCC(=O)NC2CC2)c2c(C)cc(=O)oc2c1	-12%	4%	2%	-5	4%	-6
Cc1cccn2c(=O)c(/C=N/O)c(N3CCOCC3)nc12	19%	?	.	-2	4%	-10
COc1ccccc1C(=O)NNC(=O)c1ccc(F)cc1	133%	-24%	7%	57*	0%	65*
O=C(Nc1ccccc1)/C(=C/c1ccccc1)c1ccccc1	15µM*	4.1µM*	17%	-2	-4%	4
CCOc1ccc(NC(=O)c2ccco2)c([N+](=O)[O-])c1	200%	0.59µM*	-2%	66*	-3%	40*
Cc1nc2c(C)cccn2c1/C(O)=C1\C(=O)C(=O)N(CCN(C)C)C1c1ccccc1 (stereo unspecified)	8%	19%	2%	4	-12%	15
CSc1ncc(Cl)c(C(=O)Nc2ccccc2[N+](=O)[O-])n1	66%	9.3µM*	6%	-2	7%	-6
COc1ccccc1/C=N/NC(=O)c1cccc(NC(=O)c2ccccc2C)c1	13%	?	5%	1	6%	-6
CCC(C(=O)Nc1cccc(S(=O)(=O)N(C)c2ccccc2)c1)c1ccccc1 (stereo unspecified)	9.3µM*	?	.	.	.	.
CN(C)CCC(C#N)(c1ccccc1)c1ccccc1	.	.	-6%	.	.	.
COc1cc2c(cc1OC)C(C(=O)NC(C)c1ccccc1)CC(=O)N2 (stereo unspecified)	30%	0%	1%	12	4%	-6
